The test system of experiment [1] is Wnt5a (protein binding on small-molecule microarray). Kind of experiment: small molecules binding Wnt5a protein – biophysical, small-molecule microarray, 635/667 nm fluorescence, primary screen (AID 1142).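 Note: fluorescence read at 667 nm with signal to noise per printed feature.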 Conditions: 635 nm fluorescence, higher = more signal.
Experiment [2] in a line: ATP-based viability of Huh7 replicon cells – cell-based, CellTiter-Glo luminescence, basal, 48 h, cytotoxicity control for HCV replication inhibitor project, primary screen (AID 1143).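 Note: Huh7 hepatoma cells carrying a hepatitis C replication reporter with no stimulus; test concentration not given here.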 Conditions: higher = more signal, called active from +8 up or from −8 down.
Experiment [3] can be described thus: Pseudomonas biofilm growth suppression – PAO1 strain, BacTiter-Glo luminescence, LB-PBS, primary screen (AID 1144). Particulars: P. aeruginosa PAO1 biofilm, 12 h, higher = more signal.
The nature of experiment [4]: basal CRE-LacZ reporter activity in PC12 – cell-based, unstimulated, primary screen (AID 1145). Conditions: no forskolin, luminescence, 4.5 h, higher = more signal, called active from +8 up or from −8 down.
Experiment [5] can be described thus: forskolin-driven CRE-LacZ activity in PC12 – cell-based, CRE-LacZ reporter, forskolin-stimulated, primary screen (AID 1146).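 Note: PC12 cells with 6xCRE LacZ reporter stimulated by forskolin 10 µM; beta-galactosidase reporter signal reflecting CREB driven transcription.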 Particulars: luminescence, 4.5 h, higher = more signal, called active from +8 up or from −8 down.
Experiment [6] deals with Streptavidin (Streptomyces avidinii) (UniProt P22629). Nature of the experiment: compounds binding control protein streptavidin – biophysical, small-molecule microarray, 635/667 nm fluorescence, artefact control for SMM compound annotation, primary screen (AID 1147).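 Note: signal reflects streptavidin binding to arrayed compounds as a control protein.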 Particulars: higher = more signal.
The nature of experiment [7]: probe aInhba binding on compound microarray – biochemical, small-molecule microarray, 635/667 nm fluorescence, primary screen (AID 1148).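 Note: score merges 667nm spot fluorescence with signal-to-noise for antibody binding to printed compounds.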 Particulars: higher = more signal.
In experiment [8] the target is Torsin-1A (Homo sapiens) (UniProt O14656). Kind of experiment: TOR1A wild-type binding on microarray – cell lysate, small-molecule microarray, lysate, 635/667 nm, primary screen (AID 1149). Particulars: COS7 hTOR1A-WT lysate, 635 nm fluorescence, higher = more signal.
For experiment [9] the target is unchanged. Kind of experiment: torsin A mutant lysate binding on microarrays – cell lysate, small-molecule microarray, COS7 lysate, 635/667 nm fluorescence, primary screen (AID 1150).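 Note: score pools 667 nm emission and signal to noise measuring lysate protein binding.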 Conditions: COS7 hTOR1A mutant lysate, 635 nm fluorescence, higher = more signal.
The test system of experiment [10] is Sonic hedgehog protein (Shh). Nature of the experiment: Sonic hedgehog microarray binding compounds – biochemical, small-molecule microarray, 635/667 nm fluorescence, primary screen (AID 1151).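 Note: Shh protein binding to compounds spotted on small-molecule microarray slides; score combines spot fluorescence intensity with signal-to-noise across triplicate slides.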 Particulars: 635 nm fluorescence, higher = more signal.
Experiment [11] can be described thus: optical density shifts of acrAB sulA E. coli – strain DRC41, OD650, 48 h, E. coli filamentation inducer project, primary screen (AID 1152).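 Note: E. coli MC1000 strain DRC41 lacking acrAB efflux pump and sulA.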 Conditions: higher = more signal, called active from +8 up or from −8 down.
Experiment [12] is described as follows: probe aLefty1 binding on compound microarray – biochemical, small-molecule microarray, 635/667 nm fluorescence, primary screen (AID 1153).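 Note: score merges spot fluorescence with signal-to-noise ratio from the scanned slide images.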 Conditions: higher = more signal.
Experiment [13] in a line: plasmodial surface anion channel blockers, osmotic lysis – cell-based, P. falciparum Indochina, OD700, 1 h, primary screen (AID 1154). Particulars: P. falciparum Indochina infected RBC osmotic lysis, higher = more signal, called active from +8 up or from −8 down.
Experiment [14] in a line: plasmodial surface anion channel blockers, osmotic lysis – cell-based, P. falciparum Indochina, OD700, 2 h, primary screen (AID 1155).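 Note: lysis reports solute entry through the parasite surface anion channel PSAC.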 Particulars: P. falciparum Indochina infected erythrocytes, higher = more signal, called active from +8 up or from −8 down.
Experiment [15] is described as follows: changes in parasitized red cell lysis, either direction – P. falciparum Indochina, OD700, 3 h, PSAC antagonist project, primary screen (AID 1156). Particulars: P. falciparum-infected erythrocytes, osmotic lysis, higher = more signal, called active from +8 up or from −8 down.
A short description of experiment [16]: plasmodial surface anion channel blockers, osmotic lysis – cell-based, P. falciparum Indochina, OD700, 18 h, primary screen (AID 1157). Conditions: P. falciparum Indochina infected erythrocytes, osmotic lysis OD700, 18 h; higher = more signal, called active from +8 up or from −8 down.
The nature of experiment [17]: S6 kinase pathway phospho-S6 level changes – cell-based, A549, cytoblot, luminescence, serum-stimulated, primary screen (AID 1158).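 Note: serum-stimulated A549 lung adenocarcinoma cells; signal is phosphorylated S6 detected by cytoblot immunostaining with HRP secondary.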 Conditions: 5 h, higher = more signal.
The target in experiment [18] is NADPH oxidase 2 (Homo sapiens) (UniProt P04839). Nature of the experiment: compounds shifting NOX2 Amplex Red fluorescence – cell-based, HEK293-NOX2, PMA-stimulated, NOX inhibitor project, primary screen (AID 1159). Note: test concentration not given here. Conditions: 45 min, higher = more signal, called active from +8 up or from −8 down.
In experiment [19] the target is NADPH oxidase 4 (Homo sapiens) (UniProt Q9NPH5). Nature of the experiment: compounds shifting NOX4 Amplex Red fluorescence – cell-based, HEK293-NOX4, tetracycline-induced, NOX inhibitor project, primary screen (AID 1160). Particulars: HEK293-NOX4, Amplex Red H2O2 fluorescence, 45 min; higher = more signal, called active from +8 up or from −8 down.
In experiment [20] the target is NADPH oxidase 5 (Homo sapiens) (UniProt Q96PH1). Nature of the experiment: compounds shifting NOX5 Amplex Red fluorescence – cell-based, HEK293-NOX5, NOX inhibitor project, primary screen (AID 1161). Conditions: HEK293-NOX5, ionomycin, 45 min, higher = more signal.

The source made the active and inactive calls. Unless noted, the rule behind the calls is not given here.

Sequence of Streptavidin (Streptomyces avidinii) (P22629 whole entry, looked up): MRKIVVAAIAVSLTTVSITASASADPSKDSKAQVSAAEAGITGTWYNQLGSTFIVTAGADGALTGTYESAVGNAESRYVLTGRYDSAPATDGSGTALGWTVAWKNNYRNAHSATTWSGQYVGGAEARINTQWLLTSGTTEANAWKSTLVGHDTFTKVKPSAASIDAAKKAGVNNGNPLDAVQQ
Sequence of NADPH oxidase 5 (Homo sapiens) (Q96PH1 whole entry, looked up): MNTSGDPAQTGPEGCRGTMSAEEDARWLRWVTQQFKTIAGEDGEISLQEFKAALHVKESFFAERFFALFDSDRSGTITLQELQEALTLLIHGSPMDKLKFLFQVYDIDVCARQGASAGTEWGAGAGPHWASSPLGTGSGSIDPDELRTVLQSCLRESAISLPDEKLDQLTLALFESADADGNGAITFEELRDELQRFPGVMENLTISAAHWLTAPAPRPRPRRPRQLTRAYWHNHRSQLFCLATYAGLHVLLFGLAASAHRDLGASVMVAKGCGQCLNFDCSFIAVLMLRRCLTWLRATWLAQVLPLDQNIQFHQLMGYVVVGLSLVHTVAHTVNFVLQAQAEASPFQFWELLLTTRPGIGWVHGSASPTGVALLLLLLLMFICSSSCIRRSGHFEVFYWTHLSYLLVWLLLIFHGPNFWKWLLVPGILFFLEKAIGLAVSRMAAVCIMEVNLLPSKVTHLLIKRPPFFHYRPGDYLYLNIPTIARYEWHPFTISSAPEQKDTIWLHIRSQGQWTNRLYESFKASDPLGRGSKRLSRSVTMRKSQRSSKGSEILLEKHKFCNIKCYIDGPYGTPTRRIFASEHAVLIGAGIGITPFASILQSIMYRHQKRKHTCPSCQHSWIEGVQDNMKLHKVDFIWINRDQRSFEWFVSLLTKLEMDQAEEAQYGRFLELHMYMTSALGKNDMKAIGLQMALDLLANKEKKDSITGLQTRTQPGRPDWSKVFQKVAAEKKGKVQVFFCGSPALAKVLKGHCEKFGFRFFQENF
Sequence of Torsin-1A (Homo sapiens) (O14656 whole entry, looked up): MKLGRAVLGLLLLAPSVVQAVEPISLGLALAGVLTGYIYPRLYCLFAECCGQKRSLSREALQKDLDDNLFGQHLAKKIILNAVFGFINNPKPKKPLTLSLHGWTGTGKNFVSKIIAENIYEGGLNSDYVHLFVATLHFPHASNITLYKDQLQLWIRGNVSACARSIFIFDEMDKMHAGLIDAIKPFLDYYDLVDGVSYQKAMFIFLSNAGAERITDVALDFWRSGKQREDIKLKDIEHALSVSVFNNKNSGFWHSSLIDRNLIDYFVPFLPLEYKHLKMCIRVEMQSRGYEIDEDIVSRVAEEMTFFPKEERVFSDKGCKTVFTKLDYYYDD
Sequence of NADPH oxidase 4 (Homo sapiens) (Q9NPH5 whole entry, looked up): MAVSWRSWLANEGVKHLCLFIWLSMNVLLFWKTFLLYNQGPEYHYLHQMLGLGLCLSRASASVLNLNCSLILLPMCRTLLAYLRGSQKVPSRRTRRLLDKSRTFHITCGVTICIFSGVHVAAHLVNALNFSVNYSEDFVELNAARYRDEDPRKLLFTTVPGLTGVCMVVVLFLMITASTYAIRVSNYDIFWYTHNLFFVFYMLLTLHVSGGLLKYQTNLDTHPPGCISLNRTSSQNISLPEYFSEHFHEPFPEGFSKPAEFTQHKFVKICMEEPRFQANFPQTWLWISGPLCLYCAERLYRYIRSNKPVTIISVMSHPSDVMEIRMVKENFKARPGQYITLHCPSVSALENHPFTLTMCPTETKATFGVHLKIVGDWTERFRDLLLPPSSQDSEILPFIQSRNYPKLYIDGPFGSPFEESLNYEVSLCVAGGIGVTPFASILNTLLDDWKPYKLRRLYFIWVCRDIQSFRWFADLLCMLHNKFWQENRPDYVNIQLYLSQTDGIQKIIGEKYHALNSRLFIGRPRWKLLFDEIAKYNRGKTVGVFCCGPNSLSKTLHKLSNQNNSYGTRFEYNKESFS
Sequence of NADPH oxidase 2 (Homo sapiens) (P04839 whole entry, looked up): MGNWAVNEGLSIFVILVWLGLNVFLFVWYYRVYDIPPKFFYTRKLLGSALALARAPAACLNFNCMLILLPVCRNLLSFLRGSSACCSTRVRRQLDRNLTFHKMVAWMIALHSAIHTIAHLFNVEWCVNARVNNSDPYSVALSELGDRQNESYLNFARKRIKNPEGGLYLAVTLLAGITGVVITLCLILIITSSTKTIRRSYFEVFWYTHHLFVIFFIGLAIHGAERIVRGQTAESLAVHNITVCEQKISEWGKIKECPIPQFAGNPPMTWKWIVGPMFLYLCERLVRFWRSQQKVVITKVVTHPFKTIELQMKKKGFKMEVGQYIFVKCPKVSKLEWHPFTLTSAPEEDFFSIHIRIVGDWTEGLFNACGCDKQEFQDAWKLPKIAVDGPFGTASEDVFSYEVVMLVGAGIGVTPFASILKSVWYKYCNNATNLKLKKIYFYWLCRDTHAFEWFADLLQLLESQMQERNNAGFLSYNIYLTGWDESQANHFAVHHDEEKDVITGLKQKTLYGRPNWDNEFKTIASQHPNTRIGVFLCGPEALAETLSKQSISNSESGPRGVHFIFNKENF

Consider `COC(=O)[C@@]1(Cc2ccc(F)cc2)[C@H]2c3cc(C(=O)N4CCCC4)n(Cc4ccc(C(F)(F)F)nc4)c3C[C@H]2CN1C(=O)c1ccccc1`, for which the composite z-score in experiment [1] was 0.406; in experiment [6], 1.99; in experiment [7], -0.025; in [8] it was 1.45; in [9] it was 1.14; in [10] it was -0.388. Also, the composite z-score in experiment [12] amounted to 0.93. In addition, the z-score in experiment [2] is -2.55 (inactive); in experiment [3] it was 0.193 (inactive); in [4] it was 0.197 (inactive); in experiment [5], -0.388 (inactive); in experiment [11], -0.984 (inactive); in experiment [13], 2.37 (inactive). Besides, the z-score in experiment [14] is 0.229 (inactive); in [15] it was 2.16 (inactive); in experiment [16], 0.716 (inactive); in [17], -0.186; in experiment [18], 0.0745 (inactive); in [19], 0.488 (inactive). Moreover, in experiment [20], the z-score was -2.46.
As to `CCOC(=O)C=C1C[C@@H](c2cccc([N+](=O)[O-])c2)O[C@@H](c2cccc([N+](=O)[O-])c2)O1`, the composite z-score in experiment [1] was determined as 0.719; in experiment [6] it was 0.865; in experiment [7], 0.503; in experiment [8] it was 0.167; in experiment [9] it was 0.582; in experiment [10], 0.147. In experiment [12], this compound displayed a composite z-score of 1.21. Besides, the z-score was -3.18 (inactive) in experiment [2]; 0.397 (inactive) in experiment [3]; -0.527 (inactive) in [4]; -0.495 (inactive) in [5]; -0.546 (inactive) in experiment [11]; 1.65 (inactive) in experiment [13]. In addition, the z-score is 1.11 (inactive) in experiment [14]; -0.481 (inactive) in experiment [15]; 0.66 (inactive) in experiment [16]; -0.125 in [17]; 0.325 (inactive) in [18]; 0.481 (inactive) in experiment [19]. In addition, the z-score in experiment [20] was 1.28.
`[N-]=[N+]=NCc1ccccc1[C@H]1OC(c2ccc(OCCCO)cc2)=N[C@@]1(Cc1ccccc1N=[N+]=[N-])C(=O)N1CCOCC1`: the composite z-score in [1] is 0.135; in experiment [6], 1.24; in experiment [7], 0.222; in experiment [8] it was 0.249; in experiment [9], 0.488; in [10], -1.15. The compound further had a composite z-score in experiment [12] of 0.181. The z-score is -3.35 (inactive) in experiment [2]; -0.149 (inactive) in experiment [3]; 2.61 (inactive) in experiment [4]; -0.529 (inactive) in experiment [5]; -0.476 (inactive) in [11]; 28.3 (active) in [13]. In addition, the z-score is 22 (active) in [14]; 2.5 (inactive) in experiment [15]; 3.77 (inactive) in experiment [16]; -0.318 in [17]; -5.55 (inactive) in experiment [18]; -1.03 (inactive) in experiment [19]. For the same compound, in experiment [20], the z-score is -2.42.
Consider `O=C1O[C@H](c2ccccc2)[C@H](c2ccccc2)N2[C@H]1[C@@H](C(=O)O)[C@]1(C(=O)Nc3ccccc31)[C@H]2c1ccc(OCCO)cc1`, for which the composite z-score in [1] is -0.0515; in experiment [6], 1.08; in experiment [7], -0.0468; in [8], 0.658; in experiment [9], -0.283; in experiment [10] it was 0.98. Moreover, the composite z-score in experiment [12] was found to be 0.183. Also, the z-score was 0.234 (inactive) in experiment [2]; -0.369 (inactive) in [3]; 0.739 (inactive) in experiment [4]; 0.727 (inactive) in experiment [5]; 0.368 (inactive) in experiment [11]; 3.81 (inactive) in [13]. For the same compound, the z-score in experiment [14] was 0.173 (inactive); in experiment [15] it was -0.776 (inactive); in [16], 0.124 (inactive); in experiment [17], -0.412; in experiment [18] it was 0.388 (inactive); in [19] it was 1.09 (inactive). The z-score in experiment [20] turned out to be 0.958.

Values taken from PubChem BioAssay.
